For test [1], the target named is Cytochrome P450 2C9 (Homo sapiens) (UniProt P11712). The test can be described thus: Cytochrome P450 Family 2 Subfamily C Member 9 (CYP2C9) small molecule antagonists: luciferase reporter qHTS assay (AID 1671198). In a few lines:
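Enzyme-substrate mix preincubated with compound 10 min at room temperature; reaction started with NADPH regeneration solution, 1 h 37C. Luminescent luciferin product read after 20 min detection reagent.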

The target in test [2] is Cytochrome P450 1A2 (Homo sapiens) (UniProt P05177). The test can be described thus: Cytochrome P450 Family 1 Subfamily A Member 2 (CYP1A2) small molecule antagonists: luciferase reporter qHTS assay (AID 1671199). In a few lines: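 Quantitative high-throughput format using the P450-Glo CYP1A2 system. Reaction initiated by NADPH regeneration solution, 1 h at room temperature, then stopped with detection reagent; luminescence measured 20 min later.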
Sequence of Cytochrome P450 1A2 (Homo sapiens) (P05177 whole entry, looked up): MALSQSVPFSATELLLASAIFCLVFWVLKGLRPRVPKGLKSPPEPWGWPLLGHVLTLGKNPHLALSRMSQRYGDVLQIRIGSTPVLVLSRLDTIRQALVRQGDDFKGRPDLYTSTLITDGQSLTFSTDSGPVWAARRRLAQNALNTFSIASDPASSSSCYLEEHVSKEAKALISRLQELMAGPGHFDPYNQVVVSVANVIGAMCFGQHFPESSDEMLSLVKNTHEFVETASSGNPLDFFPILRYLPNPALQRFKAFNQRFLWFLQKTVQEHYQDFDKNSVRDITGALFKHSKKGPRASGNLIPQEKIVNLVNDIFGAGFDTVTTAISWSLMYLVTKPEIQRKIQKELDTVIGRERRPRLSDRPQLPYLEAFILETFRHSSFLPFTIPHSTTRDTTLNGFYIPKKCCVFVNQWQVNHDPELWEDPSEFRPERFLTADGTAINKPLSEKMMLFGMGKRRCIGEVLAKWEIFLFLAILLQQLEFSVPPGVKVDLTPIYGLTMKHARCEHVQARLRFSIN
(Reporter assays use an easily measured gene product as a stand-in for the process of interest.)

Test [3] has as its target Voltage-gated inwardly rectifying potassium channel KCNH2 (Homo sapiens) (UniProt Q12809). The test can be described thus: Human Ether-a-go-go-Related Gene (hERG) channel small molecule antagonists: fluorescence cell-based qHTS assay (AID 1671200). In a few lines: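 Thallium served as the potassium surrogate; its influx into dye-loaded U2OS cells carrying the channel was measured by fluorescence over 2 min.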
Background: Block of hERG is tested as a sign of cardiac risk.

Test [4] concerns the target Cytochrome P450 3A4 (Homo sapiens) (UniProt P08684). The test can be described thus: Cytochrome P450 Family 3 Subfamily A Member 4 (CYP3A4) small molecule antagonists: luciferase reporter qHTS assay (AID 1671201). In a few lines: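 Relative luminescence units after 20 min with luciferin detection reagent served as read-out. Beforehand, CYP3A4 turned over a proluciferin substrate for 1 h at room temperature with NADPH regeneration, following 10 min compound preincubation.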

The text below walks through data of PubChem BioAssay (Tox21).

Values joined by “and” are separate entries in the source; they are usually repeats but may differ in a detail not shown here. Equal entries are not always repeated. Results filed as inconclusive are left out. Some compounds were tested as several samples or in several runs, with calls that do not always agree. Active and inactive are the calls of the source. The call rests on the fitted dose curve; in most records, active means well fitted curve in the direction sought with a large enough effect in the repeat runs; inconclusive means weak or mixed curves; inactive means no such curve, though single readings can be large; an effect the other way counts as inactive or inconclusive.
Further: nearly all actives have a fitted effect of over 50% in size.
Potency means the concentration at half of the fitted maximal effect.

Sequence of Cytochrome P450 3A4 (Homo sapiens) (P08684 whole entry, looked up): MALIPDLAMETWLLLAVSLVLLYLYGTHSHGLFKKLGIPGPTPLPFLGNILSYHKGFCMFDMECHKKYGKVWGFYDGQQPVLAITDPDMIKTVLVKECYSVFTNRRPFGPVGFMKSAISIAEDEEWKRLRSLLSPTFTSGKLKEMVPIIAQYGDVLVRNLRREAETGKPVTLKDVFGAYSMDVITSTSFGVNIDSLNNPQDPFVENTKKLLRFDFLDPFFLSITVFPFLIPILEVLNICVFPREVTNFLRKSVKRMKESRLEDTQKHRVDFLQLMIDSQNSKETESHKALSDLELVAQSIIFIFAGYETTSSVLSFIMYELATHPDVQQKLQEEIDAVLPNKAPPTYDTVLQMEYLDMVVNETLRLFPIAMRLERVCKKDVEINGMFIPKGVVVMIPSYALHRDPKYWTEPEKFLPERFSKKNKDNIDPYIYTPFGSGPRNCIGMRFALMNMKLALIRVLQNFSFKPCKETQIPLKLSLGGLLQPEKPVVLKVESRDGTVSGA
Sequence of Voltage-gated inwardly rectifying potassium channel KCNH2 (Homo sapiens) (Q12809 whole entry, looked up): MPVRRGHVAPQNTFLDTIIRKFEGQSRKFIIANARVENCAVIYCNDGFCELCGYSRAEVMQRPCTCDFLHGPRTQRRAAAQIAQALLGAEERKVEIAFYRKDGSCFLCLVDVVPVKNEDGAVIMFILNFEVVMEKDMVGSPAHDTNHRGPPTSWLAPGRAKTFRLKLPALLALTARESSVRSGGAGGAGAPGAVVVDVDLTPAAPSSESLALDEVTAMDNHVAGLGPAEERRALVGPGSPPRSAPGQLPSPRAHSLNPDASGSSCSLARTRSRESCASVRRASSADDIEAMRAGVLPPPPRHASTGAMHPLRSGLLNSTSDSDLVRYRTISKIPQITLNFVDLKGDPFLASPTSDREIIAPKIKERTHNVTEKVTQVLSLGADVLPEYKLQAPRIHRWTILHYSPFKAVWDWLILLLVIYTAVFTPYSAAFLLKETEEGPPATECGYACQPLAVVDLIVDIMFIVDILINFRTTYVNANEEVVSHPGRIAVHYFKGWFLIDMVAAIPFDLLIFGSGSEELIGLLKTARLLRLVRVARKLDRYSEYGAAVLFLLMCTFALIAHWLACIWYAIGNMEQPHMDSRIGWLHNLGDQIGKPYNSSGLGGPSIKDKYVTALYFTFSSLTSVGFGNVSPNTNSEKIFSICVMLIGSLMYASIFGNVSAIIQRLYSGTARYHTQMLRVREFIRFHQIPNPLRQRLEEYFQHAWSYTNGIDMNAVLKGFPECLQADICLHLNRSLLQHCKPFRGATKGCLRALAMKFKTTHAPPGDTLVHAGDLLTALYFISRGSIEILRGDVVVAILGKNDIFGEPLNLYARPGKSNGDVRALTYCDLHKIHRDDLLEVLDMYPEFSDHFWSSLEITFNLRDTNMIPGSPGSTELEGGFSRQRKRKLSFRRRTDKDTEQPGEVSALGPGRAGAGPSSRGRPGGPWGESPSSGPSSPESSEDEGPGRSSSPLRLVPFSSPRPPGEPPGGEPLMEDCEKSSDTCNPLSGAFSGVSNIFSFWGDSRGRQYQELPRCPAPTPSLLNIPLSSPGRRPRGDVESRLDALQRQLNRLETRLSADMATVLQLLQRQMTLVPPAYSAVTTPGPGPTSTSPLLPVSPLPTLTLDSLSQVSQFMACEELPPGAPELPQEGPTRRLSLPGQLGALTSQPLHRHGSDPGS
Sequence of Cytochrome P450 2C9 (Homo sapiens) (P11712 whole entry, looked up): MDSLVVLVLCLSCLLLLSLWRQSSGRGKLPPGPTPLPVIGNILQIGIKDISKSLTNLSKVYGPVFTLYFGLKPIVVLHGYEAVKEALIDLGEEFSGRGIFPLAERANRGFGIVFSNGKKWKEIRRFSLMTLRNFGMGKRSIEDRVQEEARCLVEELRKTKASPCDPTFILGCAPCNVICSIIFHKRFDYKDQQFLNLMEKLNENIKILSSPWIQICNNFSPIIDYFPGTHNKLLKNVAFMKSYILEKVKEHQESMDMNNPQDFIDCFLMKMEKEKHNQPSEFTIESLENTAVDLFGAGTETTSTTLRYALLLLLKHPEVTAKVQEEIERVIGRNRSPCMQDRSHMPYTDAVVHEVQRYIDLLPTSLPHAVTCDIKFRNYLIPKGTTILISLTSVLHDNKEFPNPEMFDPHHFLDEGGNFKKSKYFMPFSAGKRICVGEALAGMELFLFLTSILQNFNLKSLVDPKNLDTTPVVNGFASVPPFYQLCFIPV

Turning to `Cc1cnc(NS(=O)(=O)c2ccc(N)cc2)nc1`, the Potency result in test [1], in test [2], in test [3] and in test [4] was “inactive” throughout.
`COc1cc(C(=O)N2CCCCCCC2)cc(OC)c1OC`: the Potency entry in test [1], in test [2] and in test [3] was “inactive” throughout.
Turning to `CS(=O)(=O)O`, the Potency result in test [1], in test [3] and in test [4] was “inactive” each time. In addition, the Potency in test [2] was 31.9 µM (active).
`CC(C)NCC(O)c1ccc(NS(C)(=O)=O)cc1` (stereo not drawn): the Potency entry in test [1], in test [2] and in test [4] was “inactive” throughout. For the same compound, the Potency in test [3] is 22.1 µM (active).
Turning to `CCCC(=O)O[C@]1(C(=O)CO)CC[C@H]2[C@@H]3CCC4=CC(=O)CC[C@]4(C)[C@H]3[C@@H](O)C[C@@]21C`, the Potency result in test [1], in test [2] and in test [3] was “inactive” throughout.
Take `CCCCOCCOCCOCCCC`: the Potency result in test [1], in test [2], in test [3] and in test [4] was “inactive” in each case.
Consider `C=C(C)CS(=O)(=O)O`, for which the Potency result in test [1], in test [3] and in test [4] was “inactive” throughout. Further, the Potency in test [2] is 35.6 µM (active).
For the compound `COC(=O)CC(C)=O`, the Potency entry in test [1], in test [2], in test [3] and in test [4] was “inactive” each time.
Turning to `O=C(O)CCCc1ccccc1`, the Potency entry in test [1], in test [2], in test [3] and in test [4] was “inactive” in each case.
As to `N=c1nc(N2CCCCC2)cc(N)n1O`, the Potency result in test [1], in test [2], in test [3] and in test [4] was “inactive” throughout.
Take `CCCCC(CC)COC(=O)c1ccccc1O` (stereo not drawn): the Potency entry in test [1], in test [2], in test [3] and in test [4] was “inactive” throughout.
`CO[Si](CCCOCC1CO1)(OC)OC` (stereo not drawn): the Potency entry in test [1], in test [2], in test [3] and in test [4] was “inactive” each time.
`OC[C@]1(O)OC[C@@H](O)[C@H](O)[C@@H]1O`: the Potency result in test [1], in test [2], in test [3] and in test [4] was “inactive” in each case.
`CCOC(=O)c1ccc(C)cc1`: the Potency entry in test [1], in test [2], in test [3] and in test [4] was “inactive” in each case.
Turning to `c1cnc(N2CCN(Cc3ccc4c(c3)OCO4)CC2)nc1`, the figures for the Potency in test [1] and in test [2] were 15.5 µM (active) and 4.07 µM (active), respectively. Moreover, in test [3], the Potency entry is “inactive”.
Consider `CC(=O)OC/C=C(\C)CC/C=C(\C)CCC=C(C)C`, for which the Potency was 35.6 µM (active) in test [1] and 10 µM (active) in test [4]. Moreover, the Potency entry in test [2] and in test [3] was “inactive” throughout.
With `COC(=O)c1ccc(C)cc1C1=NC(C)(C(C)C)C(=O)N1` (stereo not drawn), the Potency result in test [1], in test [2] and in test [3] was “inactive” in each case.
`CN(C)CCCNCCCN(C)C`: the Potency entry in test [1], in test [2] and in test [3] was “inactive” in each case.
Take `CCOC(=O)[C@H](CCc1ccccc1)N[C@@H](C)C(=O)N1[C@H](C(=O)O)C[C@@H]2CCC[C@@H]21`: the Potency entry in test [1], in test [2] and in test [3] was “inactive” in each case.
Regarding `C=C[Si](OC(=C)C)(OC(=C)C)OC(=C)C`, the Potency result in test [1], in test [2] and in test [3] was “inactive” throughout.
As for `Cc1[nH]c(=O)c(C#N)cc1-c1ccc2nccn2c1`, the Potency result in test [1], in test [2], in test [3] and in test [4] was “inactive” throughout.
`CC(=O)N(CC(O)CO)c1c(I)c(C(=O)NCCO)c(I)c(C(=O)NCC(O)CO)c1I` (stereo not drawn): the Potency result in test [1], in test [2], in test [3] and in test [4] was “inactive” each time.
In the case of `NS(=O)(=O)c1cc(C(=O)NN2C[C@H]3[C@H]4CCC(C4)[C@H]3C2)ccc1Cl`, the Potency result in test [1], in test [2] and in test [3] was “inactive” throughout.
As for `CC(C)(c1ccc(O)cc1)c1ccc(O)cc1`, the Potency in test [1] is 35.2 µM (active) and 28.8 µM (active); in test [2], “inactive and 57.4 µM (active)”. For the same compound, the Potency entry in test [3] is “inactive”.
As for `O=S(O)CO`, the Potency result in test [1], in test [2], in test [3] and in test [4] was “inactive” throughout.
Take `C=CCOCC(CC)(CO)COCC=C`: the results for the Potency in test [1] and in test [2] were 25.2 µM (active) and 28.3 µM (active), respectively. Besides, the Potency entry in test [3] is “inactive”.
On to `OC(CCN1CCCCC1)(c1ccccc1)C1CC2C=CC1C2` (stereo not drawn), for which the Potency entry in test [1] and in test [2] was “inactive” in each case.
Regarding `c1ccc(CC2=NCCN2)cc1`, the Potency entry in test [1], in test [2], in test [3] and in test [4] was “inactive” each time.
As for `C[C@@H]1CCN(C(=O)[C@H](CCCN=C(N)N)NS(=O)(=O)c2cccc3c2NC[C@H](C)C3)[C@@H](C(=O)O)C1`, the Potency result in test [1] and in test [2] was “inactive” in each case.
In the case of `CCN(CC)CCOCCOC(=O)C1(c2ccccc2)CCCC1`, the Potency result in test [1], in test [2] and in test [3] was “inactive” throughout.
Turning to `CCCN1CCCC[C@H]1C(=O)Nc1c(C)cccc1C`, the Potency result in test [1], in test [2] and in test [3] was “inactive” in each case.
`CCOC(=O)Nc1ccc(NCc2ccc(F)cc2)nc1N`: the Potency in test [1] was 6.17 µM (active). Besides, in test [2], the Potency entry was “inactive”.
`Cn1cc(S(C)=O)c(=O)c2ccc(F)cc21` (stereo not drawn): the Potency entry in test [1], in test [2], in test [3] and in test [4] was “inactive” throughout.
`N[C@H]1CN(c2c(F)cc3c(=O)c(C(=O)O)cn(C4C[C@H]4F)c3c2Cl)CC12CC2` (stereo partly drawn): the Potency entry in test [1], in test [2] and in test [3] was “inactive” in each case.
For `COc1nc(N)nc2c1ncn2[C@@H]1O[C@H](CO)[C@@H](O)[C@@H]1O`, the Potency entry in test [1], in test [3] and in test [4] was “inactive” each time. Further, the Potency in test [2] was 24.5 µM (active).
`CN1CCC(=C2c3ccccc3CC(=O)c3sccc32)CC1`: the Potency result in test [1], in test [2], in test [3] and in test [4] was “inactive” each time.
Regarding `Cc1c(NC(C)C)c(=O)n(-c2ccccc2)n1C`, the Potency result in test [1], in test [3] and in test [4] was “inactive” throughout. The Potency in test [2] was 28.8 µM (active).
As to `CCS(=O)(=O)c1ccc(OC)c(C(=O)OC)c1`, the Potency result in test [1], in test [2], in test [3] and in test [4] was “inactive” throughout.
